# Source: PubChem BioAssay (EPA / NIEHS)
# Values joined by “and” are separate entries in the source; they are usually repeats but may differ in a detail not shown here. Equal values may be shown once. Active and inactive are the calls of the source. The calls were made as follows: active = hit-call score of the fitted dose curve at least 0.9, where 1 is the maximum; inactive = score below 0.9.
# Assay: CCTE_Shafer_MEA_acute_burst_percentage_mean: CCTE's Neural Acute Assay for Percentage of Spikes in a Burst, Shafer Lab (AID 2284017);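 as to AC50: curve fitted for loss of signal so potency reflects decreased burst percentage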
# Description: CCTE_Shafer_MEA_acute assay is conducted using Axion Biosystems 48 well microelectrode array (MEA) plates and Maestro recording system. Each well of the MEA plate contains a grid of 16 microelectrodes embedded in the culture surface. Electrically active cells, such as neurons, can be cultured over the electrodes, and electrical activity in these cells can be recorded extracellularly. The spontaneous firing of neurons is captured from each electrode on a microsecond timescale providing both temporally and spatially precise data. […] The CCTE_Shafer_MEA_acute assay uses primary cultures of rat cortical neurons. As these cultures mature over time, neural networks develop functional activity and form cohesive networks in which electrical activity can be highly coordinated. Baseline 40-minute recordings are made on days post-plating 13 or 15, followed by a secondary 40-minute recording after chemical exposure.CCTE_Shafer_MEA_acute_burst_percentage_mean is a component of the CCTE_Shafer_MEA_acute assay. It measures the percentage of spikes (action potential firing) in a single-electrode burst (temporally-clustered groups of spikes) as the number of spikes in bursts divided by the total number of spikes during a recording in a microelectrode array (MEA) using Axion Biosystems Maestro 768 channel amplifier with the AxIS adaptive spike detector. The average of the burst percentages across electrodes is calculated to report a well-level value. The recordings before and after chemical treatment are used to calculate a percent change in the mean burst percentage in each well.Data from the assay component CCTE_Shafer_MEA_acute_burst_percentage_mean was analyzed into 1 assay endpoint. This assay endpoint, CCTE_Shafer_MEA_acute_burst_percentage_mean, was analyzed in the negative analysis fitting direction relative to DMSO as the negative control and baseline of activity. Using a type of functional reporter, gain or loss-of-signal activity can be used to understand electrical activity.
# Spontaneous activity in the cortical cultures was recorded using an Axion Biosystems Maestro 768 channel amplifier and Axion Integrated Studios (AxIS) v1.8 (or later) software. The amplifier recorded from all channels simultaneously (gain = 1200 x; sampling rate = 12.5 kHz/channel): raw signals were filtered with a Butterworth band-pass filter (300-5000 Hz), which filters out slower local field potentials leaving only fast potentials, i.e., "spikes", arising from extracellular currents associated with action potentials (Pine 2006; Wheeler and Nam 2011). On-line spike detection of filtered signals was conducted with the AxIS adaptive spike detector, using a threshold of 8x the root mean squared (rms) noise on each channel. Any electrodes with rms noise levels greater than 5 uV were grounded (e.g., no data were recorded). Once grounded, an electrode was grounded for the duration of the experiment. All recordings were conducted at 37 C. Wells were deemed usable if on the day of the exposure >/= 10 electrodes were active (defined as >/= 5 spikes/min). On DIV 13 or 15, a minimum of three wells from one cortical culture preparation were treated with each compound (0.03-40 uM). Prior to recording baseline activity, each mwMEA plate was placed in the Maestro at 37 C and allowed to sit for 20 min while firing rates stabilized. Baseline activity (40 min) was recorded before the addition of each compound. An additional 40 min of spontaneous activity was recorded in the presence of each compound. Changes in network parameters relative to baseline were assessed following compound treatment.
Structure (SMILES),outcome,AC50
CC(C)(CO)CO,inactive,–
CCCO[Si](OCCC)(OCCC)OCCC,inactive,–
CC(C)CCCC(C)(C)O,inactive,–
CCn1cc(C(=O)O)c(=O)c2ccc(C)nc21,inactive,–
O=C(c1ccc(OCCN2CCCCC2)cc1)c1c(-c2ccc(O)cc2)sc2cc(O)ccc12,–,32.5 µM (active)
CCCCOCCOCCO,inactive,–
CC(=O)c1ccc(C)cc1,inactive,–
c1ccc(OCCOc2ccccc2)cc1,inactive,–
CC/C(=C(\c1ccccc1)c1ccc(OCCN(C)C)cc1)c1ccccc1,–,18.3 µM (active) and 15.8 µM (active)
N[C@@H](CCC(=O)O)C(=O)O,inactive,–
CCCCN(CCO)CCO,inactive,–
